High-throughput results from PubChem BioAssay.
Mdm2-MdmX inh: human Mdm2/MdmX binding inhibition | inhibition, % at 8 µM | SaOS-2 split-luciferase Mdm2/MdmX complementation, luminescence | O15151+Q00987 | AID 485346 | 3% of 330,000 active;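 active means inhibition of at least 50% at 8 µM in the primary screen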
MPTP inh: blocks calcium-induced mitochondrial swelling | isolated mouse mitochondria, Ca2+ swelling absorbance, 30 min | inhibition, % at 10 µM | 1.4% of 360,000 active;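 active means inhibition of 50% or more, scaled per plate between neutral and stimulator controls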
Beta apoptosis: beta cell apoptosis inhibition | INS-1E cytokine-induced death, ATP luminescence, 48 h; percent of positive-control rescue, neutral wells zero | 0.8% of 300,000 active | protection from apoptosis, % (no concentration beside the values);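 active means Every replicate reaches about 75%, or at least half do and their mean reaches it too, limit read from the data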;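 further: higher means more ATP so stronger rescue from cytokine killing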
GRIN3A LBD mod: modulators (binders) of human NR3A ligand-binding domain | NR3A LBD differential scanning fluorimetry, Tm shift; 0% = protein alone, 100% = glycine-bound protein | Tm shift relative to glycine control, % at 25 µM | 2.5% of 340,000 active;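 active means melting temperature shift of at least 10% of the positive control shift, at one fixed dose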
SKKanGAS inh: inhibitors of SKKanGAS S. pyogenes growth in kanamycin (SK-promoter or general growth effect). BacTiter-Glo, 6 h. inhibition, % at 7.5 µM. 1.3% of 300,000 active;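 active means mean replicate score, as percent of positive control median, at least 50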;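 further: strain carries kanamycin resistance gene driven by streptokinase promoter and grows in 40 µg/ml kanamycin; loss of luminescence reflects streptokinase promoter inhibition or plain growth inhibition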
CSC inhib: blocks cancer stem cells. cancer stem cell-like cells viability, luminescence. inhibition, % at 7.5 µM. 1.1% of 300,000 active. AID 2717; in the data active means inhibition above about 75%; tested in HMLE shEcad cells
Hits are given with their value; . = inactive; ? = inconclusive; / = not tested or not shown. A selection: hits, their analogues and other compounds. The true share with any hit is near 6.9%.

SMILES | Mdm2-MdmX inh | MPTP inh | Beta apoptosis | GRIN3A LBD mod | SKKanGAS inh | CSC inhib
N#Cc1c(NC(=O)c2ccccc2)sc2c1CCCCC2 | . | . | . | . | . | .
Cc1ccc(-c2csc3nc(SCC(=O)N(C)C)n(Cc4ccccc4)c(=O)c23)cc1 | . | . | . | . | . | .
CCn1c(=O)c([N+](=O)[O-])c(NCC(O)c2ccccc2)c2ccccc21 (stereo not drawn) | . | . | . | . | . | .
Cc1c(C(=O)Nc2ccc(-n3cnnn3)cc2)oc2ccccc12 | . | . | . | 26.8 | / | .
COc1cccc(/C=N/n2nnnc2N)c1OCC#N | . | . | . | 13 | . | .
O=C(COC(=O)/C=C/c1cccs1)Nc1ccc(F)cc1 | . | . | . | 16 | / | /
Clc1ccccc1OCCCCn1ccnc1 | . | . | . | . | 59 | .
Fc1cccc2sc(Nc3nc4cc5c(cc4s3)OCO5)nc12 | . | . | . | . | 53 | .
C[C@H](CO)N1C[C@H](C)[C@@H](CN(C)CC2CCCCC2)Oc2c(NC(=O)CCC(F)(F)F)cccc2C1=O | . | . | . | . | / | .
CC1=NN(c2ccccc2)C(=O)/C1=C\C=C1\N(C)c2ccccc2C1(C)C | . | . | . | . | . | 79
C[C@H]1CN([C@@H](C)CO)C(=O)Cc2cc(NC(=O)CCC(F)(F)F)ccc2O[C@H]1CN(C)S(=O)(=O)c1ccc(F)cc1 | . | . | . | . | / | .
COc1ccc(-c2csc(/C(C#N)=C\c3cccc([N+](=O)[O-])c3)n2)cc1 | . | / | . | / | . | .
CNC(=O)c1[nH]cnc1C(=O)N[C@@H](Cc1ccccc1)C(=O)OC(C)(C)C | . | . | . | . | . | /
CS(=O)(=O)N1CCC(C(=O)Nc2ccccc2Br)CC1 | . | . | . | . | . | .
CC(C(=O)OCC(=O)Nc1ccc(S(N)(=O)=O)cc1)N1C(=O)c2ccccc2C1=O (stereo not drawn) | . | . | . | . | / | .
Cc1cc(C)cc(N2C(=O)CC(N3CCOCC3)C2=O)c1 (stereo not drawn) | . | . | . | 10.5 | . | .
CC(C)CC1NC(=O)N(CC(=O)Nc2ccc(OC(F)F)cc2)C1=O (stereo not drawn) | . | . | / | 27.0 | / | /
COc1ccc(C2CC(c3ccccc3)=NN2c2ccc(S(N)(=O)=O)cc2)cc1 (stereo not drawn) | . | . | . | . | ? | .
Cc1ccc(S(=O)(=O)N2CC(O)CC2C(=O)OCC(=O)c2ccccc2Cl)cc1C (stereo not drawn) | . | . | . | 25 | . | .
CC(/C=N/NC(=O)c1sc(N)nc1C)=C\c1ccccc1 | . | . | . | . | . | .
O=c1c2ccccc2oc2ccc(-c3ccc4[nH]ccc4c3)cc12 | . | . | . | 18 | . | .
Cc1ccc(-c2csc3nc[nH]c(=S)c23)cc1C | . | . | . | . | 93 | .
CNC(=O)COc1ccccc1C(=O)Nc1ccc2c(c1)oc1ccccc12 | . | . | . | . | . | .
CCc1nnc(NC(=O)CSc2nnc3c(n2)[nH]c2ccccc23)s1 | . | . | . | . | . | .
C/C(=N\Nc1ncc(Cl)cc1Cl)c1ccccn1 | / | . | / | . | 58 | /
SMILES | Mdm2-MdmX inh | MPTP inh | Beta apoptosis | GRIN3A LBD mod | SKKanGAS inh | CSC inhib
Cc1cc(C(=O)N2CCN(S(=O)(=O)c3ccc(C)c(C)c3)CC2)no1 | . | . | / | 53 | / | /
CC(=O)OCC1(C)CN(c2ccccc2)N(C(=O)c2ccc(C(C)(C)C)cc2)C1=O (stereo not drawn) | / | . | / | . | . | /
CCOc1ccccc1NC(=O)Nc1ccccn1 | . | . | . | . | . | .
NC(=O)COc1ccc(C(=O)NCC2(N3CCOCC3)CCCCC2)cc1 | . | . | . | . | / | /
O=C(N/N=C/c1ccc(O)cc1O)/C(=C/c1ccccc1)CCO | . | . | 85 | . | . | 97
Nc1nc(=S)c2[nH]cnc2[nH]1 | . | . | / | . | / | 91
O=C(CN(Cc1ccco1)Cc1ccco1)Nc1cc(S(=O)(=O)N2CCCCC2)ccc1Cl | . | . | 101 | . | / | /
COc1ccc(NC(=O)C2CCC(=O)N2C(=O)OCc2ccccc2)cc1 (stereo not drawn) | . | . | . | 11 | . | .
N#C/C(=C\c1ccc(-c2ccccc2C(=O)O)o1)c1nc2ccccc2[nH]1 | . | . | . | . | . | .
Cc1ccc(-c2ccc(/C=N/NC(=S)Nc3ccccc3)o2)cc1[N+](=O)[O-] | . | . | . | 27 | . | .
CC(OC(=O)c1ccc(Cl)nc1)C(=O)N1CCc2ccccc21 (stereo not drawn) | . | . | . | . | . | .
O=C(O)c1c2c(nc3ccc(S(=O)(=O)N4CCC(C(=O)NC5CCCCCC5)CC4)cc13)CCCC2 | . | . | . | . | . | .
Cc1cc(C)c[n+](C(C)C(=O)c2ccc(-c3ccccc3)cc2)c1 (stereo not drawn) | . | . | 93.0 | . | . | .
S=C(c1ccccc1)N1CCCc2ccccc21 | . | . | . | 11 | . | .
COc1ccc(NC(=O)c2ccc(-c3ccc(C(C)=O)cc3)o2)cn1 | . | . | . | 27 | / | /
CCC1(C)Cc2ccccc2-c2c1c(=O)n(Cc1ccccc1)c1nnnn21 (stereo not drawn) | . | . | . | . | 69 | 135
COc1ccc(CCN(C)C2CCCN(C(=O)c3sccc3C)C2)cc1OC (stereo not drawn) | . | . | . | . | . | .
CC(C)c1ccc(CNc2ccc([N+](=O)[O-])cn2)cc1 | . | . | . | . | . | .
O=C(CN1CCN(CC(=O)Nc2ccccc2Cc2ccccc2)CC1)Nc1ccccc1Cl | . | . | . | . | . | .
COc1ccc(-c2cc(-c3ccccc3)nc(SCC(=O)Nc3ncc(C)s3)c2C#N)cc1 | . | . | . | 20 | . | .
O=C1/C(=C/c2cccnc2)CC/C1=C\c1cccnc1 | . | . | . | . | . | .
Cc1ccc(S(=O)(=O)N(C)CC(=O)N2CCN(Cc3ccccc3)CC2)cc1 | . | . | . | . | . | .
COc1cccc(/C=C2\Sc3ccc(C(=O)NCc4cccnc4)cc3N(C)C2=O)c1 | . | . | . | . | . | .
NC(=O)c1cc(-c2csc(-c3cccnc3)n2)ccc1O | . | . | . | 20 | . | .
COc1cccc(/C=N/Nc2ccnc(=O)[nH]2)c1O | . | . | 93 | . | . | .
CCOC(=O)c1ccc(NC(=S)Nc2cccc(N)n2)cc1 | . | . | . | . | 58.3 | .
